These results are taken from PubChem BioAssay.

Experiment [1] relates to Wnt5a (protein binding on small-molecule microarray). Put plainly: small molecules binding Wnt5a protein – biophysical, small-molecule microarray, 635/667 nm fluorescence, primary screen (AID 1142).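 Note: fluorescence read at 667 nm with signal to noise per printed feature.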 The conditions noted are these: 635 nm fluorescence, higher = more signal.
Experiment [2] can be described thus: ATP-based viability of Huh7 replicon cells – cell-based, CellTiter-Glo luminescence, basal, 48 h, cytotoxicity control for HCV replication inhibitor project, primary screen (AID 1143).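 Note: Huh7 hepatoma cells carrying a hepatitis C replication reporter with no stimulus; test concentration not given here.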 The settings on record: higher = more signal, called active from +8 up or from −8 down. (In general: Replicon systems follow genome replication, usually without infectious particles.)

Experiment [3] in a line: Pseudomonas biofilm growth suppression – PAO1 strain, BacTiter-Glo luminescence, LB-PBS, primary screen (AID 1144). The conditions noted are these: P. aeruginosa PAO1 biofilm, 12 h, higher = more signal.
Experiment [4] in a line: basal CRE-LacZ reporter activity in PC12 – cell-based, unstimulated, primary screen (AID 1145). The conditions noted are these: no forskolin, luminescence, 4.5 h, higher = more signal, called active from +8 up or from −8 down.
Experiment [5] can be described thus: forskolin-driven CRE-LacZ activity in PC12 – cell-based, CRE-LacZ reporter, forskolin-stimulated, primary screen (AID 1146).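 Note: PC12 cells with 6xCRE LacZ reporter stimulated by forskolin 10 µM; beta-galactosidase reporter signal reflecting CREB driven transcription.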 The conditions noted are these: luminescence, 4.5 h, higher = more signal, called active from +8 up or from −8 down.
The target of experiment [6] is Streptavidin (Streptomyces avidinii) (UniProt P22629). Nature of the experiment: compounds binding control protein streptavidin – biophysical, small-molecule microarray, 635/667 nm fluorescence, artefact control for SMM compound annotation, primary screen (AID 1147).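 Note: signal reflects streptavidin binding to arrayed compounds as a control protein.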 The conditions noted are these: higher = more signal.
A short description of experiment [7]: probe aInhba binding on compound microarray – biochemical, small-molecule microarray, 635/667 nm fluorescence, primary screen (AID 1148).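 Note: score merges 667nm spot fluorescence with signal-to-noise for antibody binding to printed compounds.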 The settings on record: higher = more signal.
Experiment [8] concerns the target Torsin-1A (Homo sapiens) (UniProt O14656). Nature of the experiment: TOR1A wild-type binding on microarray – cell lysate, small-molecule microarray, lysate, 635/667 nm, primary screen (AID 1149). The conditions noted are these: COS7 hTOR1A-WT lysate, 635 nm fluorescence, higher = more signal.
For experiment [9] the target is unchanged. Put plainly: torsin A mutant lysate binding on microarrays – cell lysate, small-molecule microarray, COS7 lysate, 635/667 nm fluorescence, primary screen (AID 1150).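 Note: score pools 667 nm emission and signal to noise measuring lysate protein binding.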 The settings on record: COS7 hTOR1A mutant lysate, 635 nm fluorescence, higher = more signal.
Experiment [10] has as its system Sonic hedgehog protein (Shh). Put plainly: Sonic hedgehog microarray binding compounds – biochemical, small-molecule microarray, 635/667 nm fluorescence, primary screen (AID 1151).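 Note: Shh protein binding to compounds spotted on small-molecule microarray slides; score combines spot fluorescence intensity with signal-to-noise across triplicate slides.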 The conditions noted are these: 635 nm fluorescence, higher = more signal.
The nature of experiment [11]: optical density shifts of acrAB sulA E. coli – strain DRC41, OD650, 48 h, E. coli filamentation inducer project, primary screen (AID 1152).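 Note: E. coli MC1000 strain DRC41 lacking acrAB efflux pump and sulA.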 The settings on record: higher = more signal, called active from +8 up or from −8 down.
Experiment [12] is described as follows: probe aLefty1 binding on compound microarray – biochemical, small-molecule microarray, 635/667 nm fluorescence, primary screen (AID 1153).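 Note: score merges spot fluorescence with signal-to-noise ratio from the scanned slide images.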 The conditions noted are these: higher = more signal.
Experiment [13] is described as follows: plasmodial surface anion channel blockers, osmotic lysis – cell-based, P. falciparum Indochina, OD700, 1 h, primary screen (AID 1154). The settings on record: P. falciparum Indochina infected RBC osmotic lysis, higher = more signal, called active from +8 up or from −8 down.
Experiment [14] can be described thus: plasmodial surface anion channel blockers, osmotic lysis – cell-based, P. falciparum Indochina, OD700, 2 h, primary screen (AID 1155).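 Note: lysis reports solute entry through the parasite surface anion channel PSAC.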 The conditions noted are these: P. falciparum Indochina infected erythrocytes, higher = more signal, called active from +8 up or from −8 down.
The nature of experiment [15]: changes in parasitized red cell lysis, either direction – P. falciparum Indochina, OD700, 3 h, PSAC antagonist project, primary screen (AID 1156). The conditions noted are these: P. falciparum-infected erythrocytes, osmotic lysis, higher = more signal, called active from +8 up or from −8 down.
Experiment [16] can be described thus: plasmodial surface anion channel blockers, osmotic lysis – cell-based, P. falciparum Indochina, OD700, 18 h, primary screen (AID 1157). The conditions noted are these: P. falciparum Indochina infected erythrocytes, osmotic lysis OD700, 18 h; higher = more signal, called active from +8 up or from −8 down.
Experiment [17] is described as follows: S6 kinase pathway phospho-S6 level changes – cell-based, A549, cytoblot, luminescence, serum-stimulated, primary screen (AID 1158).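 Note: serum-stimulated A549 lung adenocarcinoma cells; signal is phosphorylated S6 detected by cytoblot immunostaining with HRP secondary.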 The conditions noted are these: 5 h, higher = more signal.
Experiment [18] deals with NADPH oxidase 2 (Homo sapiens) (UniProt P04839). Put plainly: compounds shifting NOX2 Amplex Red fluorescence – cell-based, HEK293-NOX2, PMA-stimulated, NOX inhibitor project, primary screen (AID 1159). Note: test concentration not given here. The settings on record: 45 min, higher = more signal, called active from +8 up or from −8 down.
For experiment [19], the target named is NADPH oxidase 4 (Homo sapiens) (UniProt Q9NPH5). Nature of the experiment: compounds shifting NOX4 Amplex Red fluorescence – cell-based, HEK293-NOX4, tetracycline-induced, NOX inhibitor project, primary screen (AID 1160). The conditions noted are these: HEK293-NOX4, Amplex Red H2O2 fluorescence, 45 min; higher = more signal, called active from +8 up or from −8 down.

Experiment [20] deals with NADPH oxidase 5 (Homo sapiens) (UniProt Q96PH1). Nature of the experiment: compounds shifting NOX5 Amplex Red fluorescence – cell-based, HEK293-NOX5, NOX inhibitor project, primary screen (AID 1161). The conditions noted are these: HEK293-NOX5, ionomycin, 45 min, higher = more signal.

Calls of active or inactive are those of the source. Unless noted, the rule behind the calls is not given here.

NADPH oxidase 2 (Homo sapiens), sequence (P04839 whole entry, looked up): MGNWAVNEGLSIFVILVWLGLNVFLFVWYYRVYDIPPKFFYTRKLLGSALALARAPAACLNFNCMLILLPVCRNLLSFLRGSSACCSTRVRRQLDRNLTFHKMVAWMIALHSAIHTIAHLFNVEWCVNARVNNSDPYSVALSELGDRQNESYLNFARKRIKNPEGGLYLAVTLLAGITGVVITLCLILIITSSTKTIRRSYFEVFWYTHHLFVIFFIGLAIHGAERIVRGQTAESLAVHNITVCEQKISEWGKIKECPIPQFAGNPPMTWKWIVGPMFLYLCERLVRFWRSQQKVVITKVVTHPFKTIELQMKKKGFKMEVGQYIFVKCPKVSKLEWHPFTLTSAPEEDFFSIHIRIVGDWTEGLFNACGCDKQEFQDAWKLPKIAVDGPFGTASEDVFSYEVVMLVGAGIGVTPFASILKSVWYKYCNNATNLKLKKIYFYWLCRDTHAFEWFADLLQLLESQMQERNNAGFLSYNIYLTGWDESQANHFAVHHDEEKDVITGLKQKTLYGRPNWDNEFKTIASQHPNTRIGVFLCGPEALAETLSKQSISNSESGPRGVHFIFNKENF
Torsin-1A (Homo sapiens), sequence (O14656 whole entry, looked up): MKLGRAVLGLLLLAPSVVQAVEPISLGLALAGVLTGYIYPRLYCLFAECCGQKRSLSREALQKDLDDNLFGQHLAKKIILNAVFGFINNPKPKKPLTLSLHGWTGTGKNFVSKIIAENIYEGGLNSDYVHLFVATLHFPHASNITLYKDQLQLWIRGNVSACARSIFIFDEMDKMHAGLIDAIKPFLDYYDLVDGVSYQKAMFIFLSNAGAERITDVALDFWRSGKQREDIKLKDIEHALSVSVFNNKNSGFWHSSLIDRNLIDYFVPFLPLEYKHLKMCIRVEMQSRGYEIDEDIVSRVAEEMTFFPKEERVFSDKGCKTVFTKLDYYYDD
Streptavidin (Streptomyces avidinii), sequence (P22629 whole entry, looked up): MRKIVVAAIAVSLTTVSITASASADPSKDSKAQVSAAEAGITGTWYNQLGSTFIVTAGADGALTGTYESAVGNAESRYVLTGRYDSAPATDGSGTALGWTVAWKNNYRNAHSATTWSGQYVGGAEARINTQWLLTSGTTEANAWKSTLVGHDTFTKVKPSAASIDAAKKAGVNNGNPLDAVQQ
NADPH oxidase 4 (Homo sapiens), sequence (Q9NPH5 whole entry, looked up): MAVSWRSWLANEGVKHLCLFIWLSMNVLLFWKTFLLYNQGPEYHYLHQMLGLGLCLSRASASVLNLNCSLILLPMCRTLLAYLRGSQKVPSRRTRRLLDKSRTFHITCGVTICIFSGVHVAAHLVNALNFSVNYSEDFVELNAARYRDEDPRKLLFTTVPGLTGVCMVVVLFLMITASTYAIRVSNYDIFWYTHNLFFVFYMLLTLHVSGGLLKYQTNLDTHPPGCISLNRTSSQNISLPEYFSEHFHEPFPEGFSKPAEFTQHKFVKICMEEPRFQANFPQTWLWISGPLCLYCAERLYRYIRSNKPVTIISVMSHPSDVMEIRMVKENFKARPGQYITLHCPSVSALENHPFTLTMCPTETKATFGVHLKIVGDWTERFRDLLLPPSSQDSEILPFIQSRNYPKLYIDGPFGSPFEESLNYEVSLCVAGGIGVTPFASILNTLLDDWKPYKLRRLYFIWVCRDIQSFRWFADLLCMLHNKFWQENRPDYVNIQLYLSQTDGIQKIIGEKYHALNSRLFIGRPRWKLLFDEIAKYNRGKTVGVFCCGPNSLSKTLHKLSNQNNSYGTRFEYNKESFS
NADPH oxidase 5 (Homo sapiens), sequence (Q96PH1 whole entry, looked up): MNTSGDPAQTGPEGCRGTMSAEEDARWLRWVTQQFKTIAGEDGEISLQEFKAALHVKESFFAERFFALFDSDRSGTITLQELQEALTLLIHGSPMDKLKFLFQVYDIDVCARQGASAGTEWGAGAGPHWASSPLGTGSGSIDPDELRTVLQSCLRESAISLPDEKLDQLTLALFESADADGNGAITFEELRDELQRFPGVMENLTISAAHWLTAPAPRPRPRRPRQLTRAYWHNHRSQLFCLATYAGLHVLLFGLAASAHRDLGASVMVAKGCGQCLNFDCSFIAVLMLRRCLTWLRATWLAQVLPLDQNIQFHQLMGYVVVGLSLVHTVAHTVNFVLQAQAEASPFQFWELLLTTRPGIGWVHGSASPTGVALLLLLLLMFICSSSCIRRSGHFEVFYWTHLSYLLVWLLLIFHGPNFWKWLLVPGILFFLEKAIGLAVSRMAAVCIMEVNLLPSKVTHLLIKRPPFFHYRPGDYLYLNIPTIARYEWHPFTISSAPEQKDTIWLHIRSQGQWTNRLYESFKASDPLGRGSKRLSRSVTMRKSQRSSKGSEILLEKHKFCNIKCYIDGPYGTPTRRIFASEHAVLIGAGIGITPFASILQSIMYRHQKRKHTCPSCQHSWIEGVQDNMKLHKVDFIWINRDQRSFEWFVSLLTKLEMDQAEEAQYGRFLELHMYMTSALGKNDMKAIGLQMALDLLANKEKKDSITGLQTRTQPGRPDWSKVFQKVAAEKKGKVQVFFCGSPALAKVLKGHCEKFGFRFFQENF

Take `C=C(COC)C(=O)CC[C@@H](OC(=O)c1cccnc1)c1cccc(OCCO)c1`: the composite z-score in [1] was 0.0666; in experiment [6], -0.296; in experiment [7], -0.127; with Torsin-1A (Homo sapiens) [8], 0.653; in the experiment with Torsin-1A (Homo sapiens) [9], 0.778; in experiment [10], 1.37. In experiment [12], this molecule registered a composite z-score of 0.571. In addition, the z-score is -0.864 (inactive) in [2]; -0.652 (inactive) in [3]; 8.15 (active) in experiment [4]; 5.43 (inactive) in experiment [5]; 0.857 (inactive) in [11]; 13.9 (active) in [13]. The z-score is 1.86 (inactive) in experiment [14]; 1.21 (inactive) in experiment [15]; 0.454 (inactive) in experiment [16]; 0.28 in experiment [17]; -3.15 (inactive) in [18]; -0.703 (inactive) in [19]. Further, the z-score in experiment [20] was -1.33.
For the molecule `CCCCC(O)C1C=CC2C(=O)NC(=O)C2N1Nc1ccccn1` (stereo not given), the composite z-score was -0.0034 in experiment [1]; 0.0033 in experiment [6]; 0.0225 in [7]; 0.477 with Torsin-1A (Homo sapiens) [8]; 0.203 in the experiment with Torsin-1A (Homo sapiens) [9]; -0.432 in [10]. This molecule returned a composite z-score in [12] of 0.235. For the same molecule, the z-score is 0.294 (inactive) in experiment [2]; -0.314 (inactive) in experiment [3]; -0.133 (inactive) in experiment [4]; 0.438 (inactive) in experiment [5]; -2.16 (inactive) in [11]; -0.162 (inactive) in experiment [13]. The z-score in experiment [14] was 0.387 (inactive); in experiment [15], -0.343 (inactive); in experiment [16], 0.483 (inactive); in [17], -1.11; in experiment [18], -1.48 (inactive); in [19], -2.5 (inactive). In addition, the z-score in experiment [20] is -2.17.
On to `COc1ccc([Si](C)(C)[C@H]2[C@H](CC(=O)N3Cc4ccccc4C[C@H]3CO)O[C@@]3(C(=O)N(Cc4cccc(N5C(=O)c6cccc7cccc5c67)c4)c4ccccc43)[C@@H]2C)cc1`, for which the composite z-score in experiment [1] was 0.862; in [6] it was 0.159; in [7], -0.0107; with Torsin-1A (Homo sapiens) [8], 1.39; with Torsin-1A (Homo sapiens) [9], 0.736; in [10] it was 2.23. In experiment [12], this molecule gave a composite z-score of -0.362. In addition, the z-score was -4.55 (inactive) in experiment [2]; -0.765 (inactive) in experiment [3]; 11 (active) in experiment [4]; -1.41 (inactive) in experiment [5]; -0.437 (inactive) in experiment [11]; 5.25 (inactive) in [13]. Besides, the z-score in experiment [14] was 0.572 (inactive); in experiment [15], 1 (inactive); in experiment [16], 0.793 (inactive); in experiment [17], -0.112; in [18], -1.79 (inactive); in [19], -0.0145 (inactive). Besides, the z-score in [20] is -0.799.
Regarding `COCCCNC(=O)[C@@H]1c2ccccc2C(=O)N(Cc2cc(C(F)(F)F)cc(C(F)(F)F)c2)[C@H]1c1ccc(CO)cc1`, the composite z-score in experiment [1] is 0.128; in experiment [6] it was -0.587; in experiment [7] it was 0.502; in the experiment with Torsin-1A (Homo sapiens) [8] it was 0.47; in the experiment with Torsin-1A (Homo sapiens) [9], 0.7; in experiment [10] it was 0.395. The molecule also yielded a composite z-score in experiment [12] of 1.24. The z-score in [2] was -0.334 (inactive); in [3], 0.608 (inactive); in [4], 0.288 (inactive); in experiment [5], -0.613 (inactive); in [11], 0.144 (inactive); in experiment [13], 1.58 (inactive). In addition, the z-score in experiment [14] is -0.0915 (inactive); in [15] it was 0.532 (inactive); in experiment [16], 0.254 (inactive); in experiment [17], -0.348; in experiment [18], 0.175 (inactive); in experiment [19] it was 0.414 (inactive). Moreover, the z-score in [20] came out at 1.54.
`COc1ccc(CC[C@H](O)c2cccc(OCC(=O)OC(C)(C)C)c2)cc1`: the composite z-score was found to be 0.42 in experiment [1]; 1.77 in experiment [6]; 0.156 in experiment [7]; 0.584 with Torsin-1A (Homo sapiens) [8]; 0.977 with Torsin-1A (Homo sapiens) [9]; 1.37 in experiment [10]. For the same molecule, the composite z-score in experiment [12] came out at 0.163. Also, the z-score in experiment [2] was -3.93 (inactive); in experiment [3], -0.0717 (inactive); in [4], 0.595 (inactive); in experiment [5], -0.251 (inactive); in experiment [11], -0.636 (inactive); in [13], 22.8 (active). Further, the z-score is 6.97 (inactive) in experiment [14]; 0.597 (inactive) in [15]; 0.794 (inactive) in experiment [16]; 0.118 in experiment [17]; -2.52 (inactive) in [18]; -0.941 (inactive) in experiment [19]. The z-score in [20] was -4.03.
